Source: PubChem
HEK cytotox: kills HEK 293 cells | 6.6% of 94,000 active | Potency, µM (series often up to 115 µM), for inactives: top-dose activity change, negative = cytotoxicity, usual class: inhibitors | HEK 293 viability, ATP luminescence (CellTiter-Glo), 48-72 h; also: nearly all actives have a fitted effect of over 60% in size
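Cells seeded first (HEK 293, 250 cells/well), then compound added by pintool. Incubation ran 48 or 72 hr at 37 degree Celsius. CellTiter-Glo was added and luminescence imaged after 10 min at room temperature.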
3T3 cytotox: kills NIH 3T3 cells; NIH 3T3 viability, CellTiter-Glo ATP luminescence, 48-72 h; Potency, µM (top dose mostly 96.7 µM), inactives show at the top dose activity change, negative = cytotoxicity, most hits filed as inhibitors; 4.3% of 94,000 active; AID 1345082; also: nearly all actives have a fitted effect of over 55% in size
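NIH 3T3 cells at 400 cells/well received 23 nL of compound by pintool and were incubated 48 or 72 h at 37 °C. Viability was read as ATP-coupled CellTiter-Glo luminescence.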
FLuc inh: inhibitors of firefly (Photinus pyralis) luciferase; purified P. pyralis luciferase, luminescence, biochemical; 2.5% of 76,000 active; Potency, µM (titrated, usually from 115 µM), actives largely listed as inhibitors; P08659; also: nearly all actives have a fitted effect of over 65% in size
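Purified P. pyralis luciferase (10nM final) in 50mM Tris acetate pH 7.5, 10mM Mg acetate, 0.01% Tween-20, 0.05% BSA with 10uM D-luciferin and 10uM ATP. Compounds titrated qHTS. Luminescence imaged on CCD.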
GPT2 inh: GPT2 alanine aminotransferase inhibition; Q8TD30; Recombinant GPT2, coupled pyruvate oxidase/HRP Amplex Red fluorescence; Potency, µM (series often up to 57.7 µM), inactives show top-dose activity change, negative = inhibition, usual class: inhibitors; 0.25% of 100,000 active; AID 1671188; also: nearly all actives have a fitted effect of over 60% in size
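GPT2 10ng/uL, a-KG 250uM, L-Ala 2mM, HEPES pH7.5 + 0.0001% Tween; 30 min RT. Then Amplex mix (PO/HRP/ThPP), 30 min RT dark, fluorescence. AOA 50uM used as positive control.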
NPR1 antag: antagonists of human natriuretic peptide receptor Npr1 | 1.6% of 76,000 active | P16066 | AID 1347048 | Potency, µM (highest dose often 46.3 µM), for the others: top-dose activity change, negative = inhibition, actives largely listed as inhibitors | HEK293 hNpr1 GloSensor cGMP, ANP-stimulated luminescence; calls by dose curve; also: nearly all actives have a fitted effect of over 60% in size
Target sequence (P16066 whole entry, looked up): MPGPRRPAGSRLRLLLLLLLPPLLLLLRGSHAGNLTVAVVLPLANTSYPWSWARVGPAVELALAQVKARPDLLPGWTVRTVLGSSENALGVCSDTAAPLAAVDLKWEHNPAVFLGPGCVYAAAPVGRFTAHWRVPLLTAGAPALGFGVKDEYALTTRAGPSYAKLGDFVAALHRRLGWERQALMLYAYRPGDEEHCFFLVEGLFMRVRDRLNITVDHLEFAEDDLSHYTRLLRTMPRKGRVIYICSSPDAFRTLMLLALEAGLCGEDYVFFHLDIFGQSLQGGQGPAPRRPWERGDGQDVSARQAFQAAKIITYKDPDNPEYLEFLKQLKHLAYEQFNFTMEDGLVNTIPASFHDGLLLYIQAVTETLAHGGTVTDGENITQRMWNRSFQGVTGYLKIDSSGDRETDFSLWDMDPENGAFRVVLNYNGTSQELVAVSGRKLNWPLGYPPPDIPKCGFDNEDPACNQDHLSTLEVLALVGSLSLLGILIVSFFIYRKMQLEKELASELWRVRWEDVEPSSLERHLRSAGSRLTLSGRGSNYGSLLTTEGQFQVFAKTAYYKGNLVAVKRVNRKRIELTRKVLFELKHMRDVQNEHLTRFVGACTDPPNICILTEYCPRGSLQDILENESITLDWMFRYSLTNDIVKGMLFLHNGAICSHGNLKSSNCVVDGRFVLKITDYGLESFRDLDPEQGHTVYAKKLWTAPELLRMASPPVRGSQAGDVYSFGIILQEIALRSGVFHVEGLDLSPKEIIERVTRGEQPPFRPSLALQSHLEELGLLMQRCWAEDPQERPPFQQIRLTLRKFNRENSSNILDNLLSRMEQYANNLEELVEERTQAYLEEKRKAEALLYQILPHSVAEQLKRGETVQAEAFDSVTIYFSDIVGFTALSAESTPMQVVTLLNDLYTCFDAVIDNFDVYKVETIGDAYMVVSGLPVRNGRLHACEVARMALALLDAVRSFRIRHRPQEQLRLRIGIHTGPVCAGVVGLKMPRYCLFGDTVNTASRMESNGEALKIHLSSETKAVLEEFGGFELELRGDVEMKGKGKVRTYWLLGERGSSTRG
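HEK293 cells stably expressing human Npr1 and cGMP GloSensor pGS-40F, loaded 2 h with 2% GloSensor reagent, given compound 30 min at room temperature. Luminescence read before and 20 min after 0.1 nM hNppA.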
The depositor's hits bear a star; i = inactive; ? = inconclusive; / = no result shown; ! = not confirmed by another sample; [ ] = another dose, or the depositor's remark. This is a sample that favours compounds with a hit; in the whole collection about 10% have one here. Unless noted, calls follow the shape of the dose curve; as a rule, active = well fitted curve in the direction sought with a large enough effect; inconclusive = small, poorly fitted or top-dose-only effect, or another doubt; inactive = no such curve, though single readings can be large; an effect the other way counts as inactive or inconclusive. % is scaled to controls: 0 for no effect and ±100 for the full control effect; potency is read from the fitted curve at half-maximal effect.

SMILES | HEK cytotox | 3T3 cytotox | FLuc inh | GPT2 inh | NPR1 antag
O=C(c1ccc2c(c1)OCO2)N1CCC(Cc2nc(-c3ccccc3)no2)CC1 | 10µM* | ? | ? | 2% | 4µM*
O=C(Nc1ccc(Cl)cc1Cl)c1cc2cccnn2n1 | ? | ? | 0.32µM* | i | 2.2µM*
COc1cccc(N2C(=O)NC(=NC3CCCC3)C23CCCN([S+](=O)([O-])c2cccs2)C3)c1 (stereo not given) | 0% | -2% | / | 1% | /
O=C(c1ccc(Cl)cc1)N1CC2(CCN(Cc3ccc(Cl)cc3)CC2)Cc2ccccc21 | 40µM* | 35µM* | / | -1% | /
COCCNC(=O)c1cc(-c2ccccc2C(F)(F)F)nc2c1cnn2C | -10% | -5% | / | / | /
CC(C)CCN1CCOc2cc(C(=O)NCCOc3ccccc3)ccc2C1 | 100µM* | ? | i | i | -11%[70.6 µM]
O=C(c1cc(-c2ccsc2)c2nncn2n1)N1CCCC1 | -11%[172 µM] | -31%[138 µM] | / | i | /
O=C(NC1CC1)c1ccccc1OC1CN(Cc2cc(F)c(F)c(F)c2)C1 | ? | ? | i | i | -10%
O[C@H]1CC[C@@H](Cc2cc(-c3ccccc3)on2)O[C@@H]1CNC1CCCCC1 | 100µM* | ? | i | i | -22%[70.6 µM]
COc1ccc2c(c1)C(COCc1ccc(C(=O)O)cc1)=CC(C)(C)O2 | -3% | ? | / | / | /
CN(c1ccccc1)C1CNC1 | 5%[287 µM] | i | / | 1%[88.5 µM] | /
NC[C@H](O)c1ccc(O)c(O)c1 | / | / | / | 10µM*! | /
Cc1ccc(CN2CCC(N3C(=O)c4c(c(C)nn4-c4ccccc4)C3C3CC3)CC2)cc1 (stereo not given) | i | -4% | / | / | /
Cc1ccccc1-c1nccc2c(=O)cc(-c3cccnc3)oc12 | 112µM* | 25µM* | i | 0%[88.5 µM] | 4%[70.6 µM]
COCCn1ncc(N2CCCC(CC(=O)Nc3ccc(Cl)cc3)C2)cc1=O (stereo not given) | ? | 32µM* | i | i | -11%
CN1CCc2c([nH]c3ccccc23)C12CCN(C(=O)c1ccc(Cn3ccnc3)o1)CC2 | 89µM* | -24% | i | 4% | 1%
CN(Cc1ccccc1)Cc1cn([C@H]2CO[C@H]3[C@@H]2OC[C@@H]3NS(=O)(=O)c2cccc3cccnc23)nn1 | -17% | -26% | i | 4.5µM* | -1%
CNC(C)c1ccccc1Cl (stereo not given) | i | 0%[174 µM] | / | 4%[88.5 µM] | /
Cc1ccc(-c2cn3c(n2)CO[C@@H](CNC(=O)c2ccccc2)C3)cc1 | ? | -9%[138 µM] | ? | -6%[88.5 µM] | 1%[70.6 µM]
Cc1ccc(N2CCC(N[C@@H]3CC[C@@H](N)C3)CC2)cc1Cl | 7.9µM* | 10µM* | i | -3% | 1%
CC1(C)[C@H](Cc2cc(CN3CCCCC3)on2)C[C@@H]1N | ? | ? | i | i | 1%[70.6 µM]
CC1=C[C@@H](CN2C(=O)C(C)=C(C)C2=O)[C@H](C(C)C)C[C@H]1Cc1nc2c(C)cccc2[nH]1 | 35µM* | 22µM* | i | -15%[88.5 µM] | ?
CN(C)C(=O)N1CCN(Cc2ccccc2-c2cccnc2)CC1 | -11%[172 µM] | -25%[138 µM] | / | i | /
Cc1cccc(-c2nc3cc(C(=O)NC4CCCCCC4)ccc3o2)n1 | ? | ? | / | 1% | /
COc1ccc2[nH]c(C(=O)N3CCC4(CC3)CC(c3nc(C)no3)N(C)C4)cc2c1 (stereo not given) | ? | -23% | i | 1% | -3%
SMILES | HEK cytotox | 3T3 cytotox | FLuc inh | GPT2 inh | NPR1 antag
COc1ccc(CC(=O)N2CCN(c3nccc(Nc4ccccc4Cl)n3)CC2)cc1 | ? | 40µM* | / | i | /
CC(C)(Oc1nn(Cc2cccc(Cl)c2)c2ccccc12)C(=O)NCc1cnccn1 | 89µM* | ? | i | 0%[88.5 µM] | -23%[70.6 µM]
c1cc(-c2noc([C@@H]3CCCN3Cc3ncc[nH]3)n2)cc(N2CCCC2)n1 | 100µM* | ? | i | i | -27%[70.6 µM]
COc1ccc(-c2cc(C(=O)NCc3ccnc(N)c3)c3c(c2)ncn3C)cc1 | ? | ? | i | -6%[88.5 µM] | -8%[70.6 µM]
CN(Cc1cc(C[C@@H]2C[C@H](NCc3ncc[nH]3)C2(C)C)no1)c1ccccc1 | 63µM* | 100µM* | ? | 3%[88.5 µM] | -3%[70.6 µM]
O=C1NCc2nc3ccccc3c(=O)n2C1Cc1c[nH]c2ccccc12 (stereo not given) | / | / | / | i | /
CCS(=O)(=O)CC(=O)N1CCn2nc(C(=O)Nc3ccccc3)cc2C1 | ? | 0% | i | i[11.5 µM] | -3%
